Many of the other results were omitted from the sample, so hits are more common in it than they were.
RMI FANCM FP: disruptors of RMI1/RMI2 association with MM2 peptide – biochemical, fluorescence polarization, human, primary screen; AID 1159607, 2016; RMI core complex (RMI1/RMI2) binding to FANCM MM2 peptide, human; RMI core complex with F-MM2 peptide; active compounds read low; FP signal (polarization) at 33 µM; 70,000 tested, 0.58% active; in the data active means FP signal below about 40
The depositor's hits bear a star; ! = not active in a repeat.

Screening CC1(C)S[C@@H]2[C@H](NC(=O)Cc3ccccc3)C(=O)N2[C@H]1C(=O)O returned RMI FANCM FP 63.
For N#C/C(=C\Nc1ccc(S(=O)(=O)N=C(N)N)cc1)c1nc(-c2ccc([N+](=O)[O-])cc2)cs1 the results were RMI FANCM FP 104.
Screening NC(=O)Cc1csc(N)n1 returned RMI FANCM FP 62.
For CCC(C(=O)Nc1cc(-c2ccco2)nn1-c1nc(C)c(C)c(=O)[nH]1)c1ccccc1 (stereo unspecified) the results were RMI FANCM FP 31*.
Screening COc1ccc(-c2cc(-c3ccc(C)c(C)c3)nc3sc(C(N)=O)c(N)c23)cc1 returned RMI FANCM FP 123.
Screening COc1ccc(C(=O)Nc2c(N)nc(SCC(=O)Nc3nc(C)cs3)[nH]c2=O)cc1 returned RMI FANCM FP 71.
Screening O=c1[nH]cc(N2CCN(Cc3ccccc3)CC2)c(=O)[nH]1 returned RMI FANCM FP 47.
Screening CC(=O)c1ccc(NC(=O)CSc2nc3c(-c4ccccc4)c[nH]c3c(=O)n2C)cc1 returned RMI FANCM FP 104.
COc1cc(OC)c(C2C=C(c3ccc(Cl)cc3)Nc3nc4ccccc4n32)cc1OC (stereo unspecified) was read as RMI FANCM FP 52.
For CCOC(=O)c1csc(NC(=O)c2ccc(Br)o2)n1 the results were RMI FANCM FP 70.
For c1ccc(SCc2ccc(-c3csnn3)cc2)nc1 the results were RMI FANCM FP 58.
For c1ccc2c(c1)Nc1nc3ccccc3nc1N2 the results were RMI FANCM FP -3*.
`Cc1[nH]c2ccccc2c1C(Nc1ccccc1F)c1ccccn1` (stereo unspecified) gave RMI FANCM FP 97.
`CCOC(=O)c1cnc(SCC(=O)c2cc(Cl)c(Cl)s2)nc1N` gave RMI FANCM FP 66.
O=C(CCc1ccc(O)cc1)N/N=C\c1cc(Cl)cc(Cl)c1O was read as RMI FANCM FP 37*.
For COC(=O)c1c(NC(=O)C(C)C)sc2c1CCN(Cc1ccccc1)C2 the results were RMI FANCM FP 59.
COc1ccc(C(=O)CN2CCN(CCN3C(=O)c4cccc5cccc(c45)C3=O)CC2)cc1 was read as RMI FANCM FP 25*.
For COc1cccc(OC)c1C(=O)N[C@@H]1C(=O)N2[C@@H]1SC(C)(C)[C@@H]2C(=O)O the results were RMI FANCM FP 67.
Screening CCOC(=O)c1nn(C)c(C)c1Br returned RMI FANCM FP 53.
For CCC(=O)Oc1ccc(N2C(=O)c3ccccc3C2=O)cc1 the results were RMI FANCM FP 31*.
COc1ccc(Cc2nc3ccccc3[nH]2)cc1 was read as RMI FANCM FP 62.
Screening COc1ccc(C)cc1S(=O)(=O)N1CCN(c2ccc(-c3ccncc3)nn2)CC1 returned RMI FANCM FP 67.
Screening O=C(Nc1cc(=O)[nH]c(=O)[nH]1)c1cc(Cl)ccc1Cl returned RMI FANCM FP 59.
`COCCN1CCCc2ccc(NS(=O)(=O)c3cc(C)c(C)cc3OC)cc21` gave RMI FANCM FP 60.
For Cc1noc(C)c1S(=O)(=O)N1CCC(C(=O)O)CC1 the results were RMI FANCM FP 56.
For COC(=O)c1sc(-c2ccccc2)cc1NC(=O)c1ccccc1Cl the results were RMI FANCM FP 61.
Screening CCc1nc(NC(=O)c2cccc(Br)c2)sc1C(=O)OC returned RMI FANCM FP 68.
Screening COC(=O)c1sccc1N/N=C(\C#N)C(=O)c1ccc(Cl)cc1 returned RMI FANCM FP 58.
O=C(Nc1nc2c(cc3c4c(cccc42)CC3)s1)c1ccc(Br)s1 was read as RMI FANCM FP 72.
`O=C(C1=C(Cl)c2cccc3cccc(c23)C1=O)c1ccccc1` gave RMI FANCM FP 52.
Cn1nccc1C(=O)Nc1nc(-c2cccnc2)cs1 was read as RMI FANCM FP 69.
COc1cc2cc(CNc3ccc(C)cc3)c(=O)n(CC(=O)Nc3ccc(F)cc3F)c2cc1OC was read as RMI FANCM FP 9*.
Screening CC(=O)N1CCc2c(sc(NC(=O)CCSc3ccc(C)cc3)c2C(N)=O)C1 returned RMI FANCM FP 56.
Cc1ccc2nc(C(F)(F)F)cc(N3CCN(/C=C(/C#N)S(=O)(=O)c4ccccn4)CC3)c2c1 was read as RMI FANCM FP 44.
N#Cc1c(N)sc(=S)c2c1CCCC2 was read as RMI FANCM FP 7*.
Screening COc1cc(OC)cc(C(=O)Nc2ccc3c(c2)NC(=O)C(C)(C)CO3)c1 returned RMI FANCM FP 65.
Screening O=c1c(Cl)c2oc3ccccc3nc-2c2ccccc12 returned RMI FANCM FP 32*.
Screening O=C(Cc1ccccc1)NCCOc1ccc2nnc(-c3ccccc3)n2n1 returned RMI FANCM FP 69.
Screening C=CCn1c2ccccc2c2cc(-c3ccc4c(c3)c3ccccc3n4CC=C)ccc21 returned RMI FANCM FP 56.
`O=C(CCN1C(=O)/C(=C\c2ccccc2F)SC1=S)N1CCN(c2ccccc2)CC1` gave RMI FANCM FP 59.
Cc1ccnc(NC(c2ccco2)c2c(C)[nH]c3ccccc23)c1 (stereo unspecified) was read as RMI FANCM FP 88.
`O=C(/C=C/c1cccs1)Nc1nccs1` gave RMI FANCM FP 60.
`COc1ccc(NC(=O)c2csc(Nc3ccccc3)n2)c(OC)c1` gave RMI FANCM FP 65.
Screening O=C(Nc1nc(CC(=O)N2CCCc3ccccc32)cs1)C1CC1 returned RMI FANCM FP 56.
CCOC(=O)c1oc2nc3c(c(-c4cccnc4)c2c1N)CCc1ccccc1-3 was read as RMI FANCM FP 37*.
For CCOC(=O)N1CCN(C(=O)c2nn(-c3ccccc3)c(=O)cc2OC)CC1 the results were RMI FANCM FP 56.
`COC(=O)c1sc2ccccc2c1NC(=O)CN1C(=O)CCC1=O` gave RMI FANCM FP 58.
For COc1cn(CC(=O)NCc2ccc(C)cc2)c(CN2CCC(C)CC2)cc1=O the results were RMI FANCM FP 59.
c1ccc(-n2nnnc2SSc2nnnn2-c2ccccc2)cc1 was read as RMI FANCM FP 57.
COc1cc(/C=N\NC(=O)CNC(=O)c2ccccc2Cl)ccc1O was read as RMI FANCM FP 61.
COc1ccc(SCC(=O)Nc2ccc3c(c2)C(=O)N(C)C3=O)cc1 was read as RMI FANCM FP 66.
Screening CCOC(=O)c1c(C)oc2c1c(C=NC1CC(C)(C)NC(C)(C)C1)c(O)c1ccccc12 returned RMI FANCM FP 8*.
`Cc1cc(Sc2nnc(N=CN(C)C)s2)c2ccccc2n1` gave RMI FANCM FP 56.
For Cc1ccc(=O)n(S(=O)(=O)c2ccc(F)cc2F)n1 the results were RMI FANCM FP 54.
For C/C(=N/O)c1csc(-c2ccno2)n1 the results were RMI FANCM FP 49.
`CN(C)c1ccc(CCNS(=O)(=O)c2cc(F)ccc2F)cc1` gave RMI FANCM FP 71.
For CCN1CCN(C(CNS(=O)(=O)c2ccc(C)cc2)c2cccnc2)CC1 (stereo unspecified) the results were RMI FANCM FP 64.
For NC(=O)c1c(NC(=O)CS(=O)(=O)c2ccccc2)sc2c1CCN(Cc1ccccc1)C2 the results were RMI FANCM FP 21*.
CCOc1ccc(-c2csc(-n3nc(C)cc3NC(=O)C(=O)c3c(C)[nH]c4ccccc34)n2)cc1 was read as RMI FANCM FP 78.

High-throughput results as filed in PubChem.
